This is a sample that favours compounds with a hit; in the whole collection about 4.5% have one here.
SKKanGAS inh – S. pyogenes SKKanGAS growth inhibitors in kanamycin, primary screen, streptokinase expression inhibitor project, SKKanGAS strain, BacTiter-Glo luminescence; 6 h; inhibition, % at 7.5 µM; 300,000 compounds, 1.3% hits;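 active means mean replicate score, as percent of positive control median, at least 50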;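 further: strain carries kanamycin resistance gene driven by streptokinase promoter and grows in 40 µg/ml kanamycin; loss of luminescence reflects streptokinase promoter inhibition or plain growth inhibition; 0% = median of DMSO wells and 100% = positive control at its reference dose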
NLRP3 yeast inh – NALP3 inflammasome inhibitors in reconstituted yeast, primary screen, luminescence, uHTS. Yeast reconstituted NLRP3/ASC/caspase-1, beta-gal luminescence, 24 h. inhibition, % at 10 µM. 330,000 compounds, 0.39% hits. AID 2825, 2010;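 active means inhibition of 50% or more; inactive means inhibition below 50%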;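 further: plate controls were induced DMSO wells for no effect and uninduced yeast grown without galactose for full effect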
tim23-1 inh – growth inhibitors of tim23-1 mutant yeast, primary screen, luminescence, uHTS; S. cerevisiae tim23-1 growth, BacTiter-Glo luminescence, 24 h; 330,000 compounds, 1.3% hits; inhibition, % at 20 µM; AID 463212, 2010;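 active means growth inhibition of the mutant yeast at or above 50%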;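 further: temperature-sensitive mutant grown at 25 °C; plate controls were DMSO-treated mutant yeast for no effect and medium wells lacking yeast for full effect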
TIM10 inh – growth inhibitors of isogenic TIM10 control yeast, primary screen, counter-screen for tim10-1 yeast inhibitor project, luminescence, uHTS | S. cerevisiae TIM10 strain growth, BacTiter-Glo luminescence, 24 h | inhibition, % at 10 µM | 330,000 compounds, 1.4% hits | AID 463195, 2010;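 active means inhibition of 40% or more at the single tested concentration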;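 further: wild-type TIM10 isogenic control strain grown at permissive 25 °C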
PfHsp90 set2 – growth inhibition of PfHsp90-expressing yeast, primary screen, antimalarial PfHsp90 inhibitor project, S. cerevisiae, BacTiter-Glo luminescence, single point, set 2 | BacTiter-Glo ATP, 48 h; yeast lacking PDR1 and PDR3 efflux regulators | 310,000 compounds, 0.32% hits | inhibition, % at 9.4 µM;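 active means every replicate shows inhibition above about 80%, whatever the replicate mean, limit read from the data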;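 further: 0% = DMSO neutral controls and 100% = 20 µM radicicol positive controls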
tim10-1 inh – growth inhibitors of tim10-1 mutant yeast, primary screen, luminescence, uHTS; AID 463190, 2010; inhibition, % at 20 µM; 330,000 compounds, 2.2% hits; S. cerevisiae tim10-1 ts strain growth, BacTiter-Glo, 24 h;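 active means inhibition of at least 40%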;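 further: mutant grown at 25 °C; 0% = DMSO wells with yeast and 100% = wells holding no yeast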
NALP3 confirm – NALP3 inhibitors retested in yeast, confirmation, luminescence, single concentration | shares compounds with NLRP3 yeast inh | yeast expressing human NALP3 | inhibition, % at 10 µM | 1,300 compounds, 81% hits | AID 435006, 2010; in the data active means inhibition above about 48%
Casp1-ASC yeast – CASP1-PYCARD signaling inhibition in yeast, confirmatory test, counterassay for NLRP3 inhibitor program, one-dose | shares compounds with NLRP3 yeast inh | yeast expressing Caspase-1-ASC, luminescence counter screen | inhibition, % at 10 µM | 1,000 compounds, 66% hits | AID 488784, 2010
NALP3 yeast rt – NALP3 inhibitors in yeast, repeat test, confirmation, luminescence, single concentration, retest; shares compounds with NLRP3 yeast inh; yeast expressing human NALP3, luminescence read-out; inhibition, % at 10 µM; 1,000 compounds, 53% hits
tim10-1 conf – growth inhibitors of tim10-1 mutant yeast, confirmation, single concentration, luminescence, S. cerevisiae | shares compounds with tim10-1 inh | S. cerevisiae tim10-1 ts strain growth, BacTiter-Glo, 24 h | inhibition, % at 20 µM | 7,400 compounds, 56% hits;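 active means inhibition of yeast growth at or above a set limit in either of two repeat tests at 20 µM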;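 further: tim10-1 mutant grown at permissive 25 °C to find synthetic lethal compounds; 0% = DMSO yeast wells and 100% = medium wells without yeast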
tim10 confirm – growth inhibitors of wild-type TIM10 yeast, confirmation, counter-screen for tim10-1 synthetic lethality project, single concentration, luminescence, S. cerevisiae; shares compounds with TIM10 inh; S. cerevisiae tim10 strain growth, BacTiter-Glo luminescence, 24 h; inhibition, % at 10 µM; 4,600 compounds, 63% hits; AID 463215, 2010;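 active means inhibition of yeast growth at or above a set limit in either of two replicates at 10 µM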;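 further: this counterscreen used the strain with wild-type TIM10; 0% = yeast with DMSO and 100% = medium wells lacking yeast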
tim23-1 conf – tim23-1 mutant yeast growth inhibitors, confirmation, luminescence, single concentration; shares compounds with tim23-1 inh; S. cerevisiae tim23-1 growth, BacTiter-Glo luminescence, 24 h; inhibition, % at 20 µM; 4,400 compounds, 83% hits; AID 463218, 2010;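 active means inhibition above about 39% in either of two replicate wells at 20 µM, limit read from the data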;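 further: temperature-sensitive tim23-1 mutant grown at 25 °C; 0% = DMSO wells with yeast and 100% = medium wells without yeast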
Starred values were filed as active, the others as inactive; . = not tested or not shown. Unless noted, no stated cut-off is given here; in the data, active means inhibition above about 50%; inactive means the rest.

SMILES | SKKanGAS inh | NLRP3 yeast inh | tim23-1 inh | TIM10 inh | PfHsp90 set2 | tim10-1 inh | NALP3 confirm | Casp1-ASC yeast | NALP3 yeast rt | tim10 confirm | others
COC(C/C=C\C(=O)COCc1ccccc1)OC | 11 | 12 | 18 | 20 | . | 37 | . | . | . | .
Cc1ccc(-c2nc(CNC(=O)c3cc(C)on3)cs2)cc1 | -12 | 66* | 53* | -8 | 27 | -11 | 75* | 68* | 54* | . | tim23-1 conf=41*
Cn1c(=O)c(C(=O)NNC(=O)c2ccccc2Br)c(O)c2ccccc21 | 75* | 59* | 51* | 33 | 19 | 7 | 84* | 53* | 65* | . | tim23-1 conf=35
Cc1nc(Nc2cccc(Cl)c2)c2oc3ccccc3c2n1 | 21 | 13 | 43 | 33 | -9 | 32 | . | . | . | .
O=C(O)c1ccc(NC2=C/C(=N/S(=O)(=O)c3ccccc3)c3ccccc3C2=O)cc1 | . | -1 | 40 | 14 | -30 | 38 | . | . | . | .
O=C(Nc1ccc2oc(-c3ccncc3)nc2c1)c1cccs1 | -7 | 59* | 40 | 53* | 30 | -6 | 84* | 66* | 66* | 51*
Cn1c(=O)c(C(=O)Nc2ccccn2)c(O)c2ccccc21 | -5 | 51* | 57* | 33 | . | 8 | 63* | 40 | 49 | . | tim23-1 conf=58*
C=CCNC(=O)C1CCN(c2cc(C)nc(-c3ccccc3)n2)CC1 | 2 | 10 | 5 | 6 | 22 | 14 | . | . | . | .
NC(=O)NN=C1C2CCCC1C(c1ccccc1)NC2c1ccccc1 (stereo not given) | 25 | 20 | 19 | 13 | 3 | 15 | . | . | . | .
O=C(Nc1cccc(F)c1)c1ccccc1 | 1 | 60* | 50* | 53* | . | 11 | 84* | 68* | 68* | 47* | tim23-1 conf=66*
O=C(/C=C/c1cccc(Cl)c1)c1nc2ccccc2[nH]1 | 17 | 92* | 15 | 58* | 65 | 50* | 85* | 99* | 93* | 63* | tim10-1 conf=41*
O=C(NCc1ccc(Cl)cc1)c1cccnc1 | -1 | 0 | 9 | 1 | 2 | 16 | . | . | . | .
COc1ccc(-c2csc(NC(=O)c3ccccc3F)c2C(=O)O)cc1 | 16 | 81* | 85* | 75* | 28 | 81* | 94* | 91* | 81* | 72* | tim10-1 conf=75*;tim23-1 conf=86*
CC(C)c1ccc(C2(C)NC(=O)N(CC(=O)NC3CCCC(C)C3C)C2=O)cc1 (stereo not given) | . | 14 | 16 | 17 | 2 | 17 | . | . | . | .
COc1c(O)c(=O)n2c3ccccc3c3ccnc1c32 | -5 | 77* | 62* | 35 | 26 | 36 | 85* | 80* | 82* | . | tim23-1 conf=78*
NNc1nc2ccccc2c(=O)n1Cc1ccccc1 | 4 | 7 | 17 | 7 | -17 | 3 | . | . | . | .
COc1cnc(N(C)C)nc1Sc1ccc(Cl)cc1 | 18 | 17 | 9 | 14 | -1 | 28 | . | . | . | .

High-throughput results as filed in PubChem BioAssay.
